From PubChem BioAssay (NCI)
This is part of a sample that, as a whole, favours compounds with a hit. Of some 83,000 tested, about 20% had one in any assay.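 The endpoint reported here, percent growth, reads 100 for growth as untreated, 0 for no net growth and -100 for all cells dead.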 A number with no mark means an inactive call. Active and inactive are the calls of the source.

system: OVCAR-5 ovarian; test: NCI-60 one-dose screen, 48 h (100 = growth as untreated, 0 = no growth, -100 = all killed); conditions: 10 µM unless noted
Method: Growth inhibition of the OVCAR-5 human tumor cell line is measured as a screen for anti-cancer activity. Cells are grown in 96 well plates and exposed to the test compound for 48 hours. Compounds are tested at a single concentration, which is 10^-5 M for most compounds. The reported endpoint is percent growth (GI% or GIPRCNT), where numbers from 0 - 100% represent growth inhibition, and numbers from -100% - 0 represent cell death. For example, a value of 40 represents 60% growth inhibition. A value of 0 means no net growth occurred over the course of the experiment. A value of -40 indicates 40% of cells at the beginning of the experiment died by the end of the experiment. A value of -100 means all cells are dead at the end of the experiment.
NCI-60 Human Tumor Cell Lines Screen was performed using the standard one-dose NCI protocol, which is described in more detail at https://dtp.cancer.gov/discovery_development/nci-60/default.htm.
Compounds with GIPRCNT values below 10 were considered active. Activity score was based on GIPRCNT using the following formula: […]
Score is 0 for GIPRCNT values of 100 or above, 50 for GIPRCNT values of 0, and 100 for GIPRCNT values of -100.

Compound | growth
C=C(C)[C@@H]1CC[C@]2(CN)CC[C@]3(C)[C@H](CC[C@@H]4[C@@]5(C)CCC(N)[C@@](C)(CO)[C@@H]5CC[C@]43C)[C@@H]12 (stereo not given in full) | 48.5%
COc1ccc(/C=C(\C#N)n2nnc3cc(F)c(F)cc32)c(OC)c1OC | 98%
CC12CC(C#N)CCC1O2 (stereo not given) | 105%
CCN(CC)N=Nc1nn(C(=O)Nc2ccc(Cc3ccccc3)cc2)c2ccc(Cl)cc12 | 87.7%
Clc1ccc(-c2nnc(Cn3ccnc3)o2)cc1 | 96.2%
CCCCCOC(=O)c1ccc(NC(=O)CNCC(C)C)cc1 | 98.9%
CCCCCOC(=O)c1cccc(NC(=O)CN(CC)CC)c1 | 107%
COc1ccc(OC)c(Nc2nc3nonc3nc2Nc2cccc(Br)c2)c1 | 9% (active)
COc1ccc(/C=N/NC(=O)Cn2c(-c3ccc(S(C)(=O)=O)cc3)nc3cc(Cl)ccc32)cc1 | 36.8%
CC(=O)NCC(=O)Nc1ccc(-c2nnc3ccccn23)nc1.CC(=O)NCC(=O)Nc1ccc(-c2nnc3ccccn23)nc1.[Pt+2] | 114%
C/C(=N\NC(N)=S)c1nc2ccc(Cl)cc2[nH]1 | 69.8%
CC(=O)OCCc1ccccc1 | 91.2%
CC(c1ccc(-n2cccn2)cc1)c1cnc(N2CCc3ccc(C(N)=O)cc3C2)s1 (stereo not given) | 92.8%
COc1ccc(O)c(-c2cc(-c3ccccc3)c(C#N)c(=O)[nH]2)c1 | 124%
CCCCOc1ccc(NC(=O)n2nc(N=NN(C)C)c3ccc(Cl)cc32)cc1 | 103%
O=C(Nc1ccccn1)[C@H](O)[C@@H](O)C(=O)N1CCOCC1 | 118%
O=C(CCCCCCCn1cc(-c2cccnc2)nn1)Nc1ccccc1-c1ccccc1 | 62.6%
COc1ccc(-c2cc(-c3ccc(Nc4nc(Nc5ccccc5)nc(Nc5ccc(Cl)cc5)n4)cc3)nc(N)n2)cc1 | 66.5%
Cc1cn(C2CCCCC2)c(=O)[nH]c1=O | 94.9%
CC1=NN(c2cccc(Cl)c2)C(=O)/C1=C\c1cn(CC(O)CN2CCCCC2)c2ccccc12 (stereo not given) | 83.9%

Compound | growth
COc1cc2c(cc1OC)-c1ccc3cc4c(cc3c1N(CCCN(C)C)C2)OCO4 | 60%
COc1cc(/C=C/c2nc(Nc3ccc(S(=O)(=O)Nc4cc(C)on4)cc3)c3ccccc3n2)ccc1O | 88.7%
CC(C)c1ccc(NC(=O)Cc2ccc(Nc3ncnc4cc(-c5cnn(CCN(C)C)c5)ccc34)cc2)cc1 | -98.9% [30 µM] (active)
COc1cc2cc(Oc3ccc(NC(=O)Nc4cc(C(F)(F)F)cc(C(F)(F)F)c4)cc3)c(C)nc2cc1OCCN1CCCCC1 | -65.9% (active)
Cc1cccc(-c2cc(O)c(C(=O)N3CCOCC3)s2)c1 | 92.1%
C=C1C(=O)O[C@H]2[C@H]1CC/C(COC(=O)/C=C\C(=O)NCc1ccc(Cn3c(=O)sn(CCCI)c3=O)cc1)=C\CC[C@@]1(C)O[C@@H]21 | -83.9% (active)
COc1cccc(-c2cnco2)c1OCc1c(C)c(COc2c(OC)cccc2-c2cnco2)c(C)c(COc2c(OC)cccc2-c2cnco2)c1C | 74.9%
COc1ccc(-c2nc3sc4c(c3c(=O)[nH]2)CCCC4)c2ccccc12 | -17.7% (active)
CCC(O)(C(c1ccccc1)c1ccccn1)C(c1ccccc1)c1ccccn1 (stereo not given) | 96.4%
O=C(c1ccccc1)c1ccc(Cl)c([N+](=O)[O-])c1 | 99.1%
COc1ccc(Nc2ncc(Br)c(NCCCNC(=O)C3CCC3)n2)cc1 | 31.1%
O=C1CCC(N2C(=O)c3cccc(NCCCC4CCN(CCNC(=O)c5cc6c(o5)C(=O)c5ccccc5C6=O)CC4)c3C2=O)C(=O)N1 (stereo not given) | -98% (active)
O=C(CC12CC3CC(CC(C3)C1)C2)NCCOCCOCCOCCNC(=O)c1cc2c(o1)C(=O)c1ccccc1C2=O | -87.9% (active)
Cc1c(C(N)=O)sc2nc(C)n(/N=c3\scc(-c4ccccc4)n3Cc3ccccc3)c(=O)c12 | 47.9%
O=[N+]([O-])c1ccc2[nH]cc(-c3c4ccsc4cc4[nH]c5ccc([N+](=O)[O-])cc5c34)c2c1 | 10.9%
CCCc1nc2ccccn2c1Nc1ccc(C(=O)NO)cc1 | 93.7%
COc1cc2nc(Nc3ccc(F)cc3)nc(N)c2cc1OC | 99.1%
CCCCNCC(=O)Nc1ccc(C(=O)OCC)cc1 | 109%
O=[N+]([O-])c1ccc(-c2cc3c(Nc4ccc(Cl)c(C(F)(F)F)c4)ncnc3s2)cc1 | 26.6%
Fc1ccc(Nc2nc(Nc3ccc(-c4nc5ccccc5[nH]4)cc3)c3cn[nH]c3n2)cc1 | 106%
